This note sets out measurements from publication PMC5540273 (PLoS ONE, 2017).

Like-named read-outs stand apart in the source and are kept apart here.

One test deals with T1, GRK2.
T1 construct: gene ADRBK1
Conditions: concentration: 1 μM, replicates: in singlicate; n = 1.

In a further test the test system is T2, GRK3.
T2 construct: gene ADRBK2
Conditions: concentration: 1 μM, replicates: in singlicate; n = 1.

The next test relates to GRK4. Conditions: concentration: 1 μM, replicates: in singlicate; n = 1.
The next test deals with GRK7. Conditions: concentration: 1 μM, replicates: in singlicate; n = 1.
For a further test, the system named is GSK3A. Conditions: concentration: 1 μM, replicates: in singlicate; n = 1.
For the next test, the system named is GSK3B. Conditions: n = 1.
Another test deals with T3, HASPIN.
T3 construct: gene GSG2
Conditions: concentration: 1 μM, replicates: in singlicate; n = 1.

Another test deals with HCK. Conditions: concentration: 1 μM, replicates: in singlicate; n = 1.
In another test the test system is HIPK1. Conditions: concentration: 1 μM, replicates: in singlicate; n = 1.
The subject of a further test is HIPK2. Conditions: concentration: 1 μM, replicates: in singlicate; n = 1.
[1] abbreviates: concentration: 1 μM, replicates: in singlicate.
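Note: KINOMEscan kinase panel screen.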

`CCc1ccc(-c2ccc3c(c2)-c2nn(C)cc2S(=O)(=O)N3C)cc1`: the “%Inh” value was determined as 0% in the test on GRK2; 0% in the test on GRK3; 0% with GRK4; 0% in the test on GRK7; 30% in the test on GSK3A; 0% with GSK3B (setting [1]). The “%Inh” value was 23% with HASPIN, 2% in the test on HCK, 0% in the test on HIPK1 and 0% with HIPK2.

`Cc1ccc(-c2ccc3c(ccc4sc5c(c43)NC[C@@H](C)N=C5N(C)C)n2)cn1`: the “%Inh” value turned out to be 0% in the test with GRK2; 1% in the test with GRK3; 0% with GRK4; 0% in the test on GRK7; 0% in the test on GSK3A; 0% in the test on GSK3B (setting [1]). Also, the “%Inh” value in the test with HASPIN is reported as 23%; in the test on HCK, 14%; with HIPK1, 0%; in the test with HIPK2, 0%.

Regarding `CCC(=O)c1c(-c2ccccc2)c2cc(Cl)ccc2c(=O)n1Cc1cc(S(C)(=O)=O)n(CC(N)=O)n1`, the “%Inh” value was 0% in the test with GRK2; 0% with GRK3; 0% in the test with GRK4; 0% in the test on GRK7; 6% in the test on GSK3A; 0% in the test with GSK3B (setting [1]). The “%Inh” value amounted to 0% in the test on HASPIN, 24% with HCK, 29% in the test on HIPK1 and 0% in the test on HIPK2.

Regarding `Cc1cc(Nc2nc(-c3cccc(C)n3)nc3ccccc23)ccn1` [GW872411], the “%Inh” value in the test with GRK2 is given as 0%; in the test with GRK3, 0%; in the test with GRK4, 35%; with GRK7, 0%; with GSK3A, 0%; in the test on GSK3B (setting [1]) it was 0%. Further, the “%Inh” value in the test on HASPIN was 0%; in the test on HCK, 7%; in the test with HIPK1 it was 0%; in the test with HIPK2, 0%.

Take `COc1cccc(C2=C(Nc3cccc(C(=O)O)c3)C(=O)NC2=O)c1` [SB-390770]: the “%Inh” value with GRK2 amounted to 0%; in the test on GRK3, 22%; in the test on GRK4, 0%; with GRK7, 0%; in the test with GSK3A, 51%; in the test with GSK3B (1 µM), 31%. Also, the “%Inh” value is 10% with HASPIN, 0% with HCK, 0% with HIPK1 and 0% in the test with HIPK2.

Take `Fc1cccc(CSc2nnc(-c3ccc4c(c3)CCO4)o2)c1`: the “%Inh” value in the test with GRK2 was found to be 35%; in the test on GRK3, 10%; in the test on GRK4 it was 0%; in the test with GRK7, 19%; with GSK3A, 64%; in the test with GSK3B (1 µM), 37%. For the same molecule, the “%Inh” value was 20% in the test with HASPIN, 1% with HCK, 18% in the test with HIPK1 and 30% in the test with HIPK2.

`COC(=O)c1c(-c2ccccc2)c2cc(Br)ccc2c(=O)n1Cc1ccc(NC(=O)CCC(=O)O)cc1`: the “%Inh” value with GRK2 is 19%; with GRK3 it was 8%; in the test on GRK4, 0%; in the test on GRK7, 31%; with GSK3A, 0%; in the test on GSK3B (setting [1]), 15%. The “%Inh” value amounted to 6% with HASPIN, 14% with HCK, 26% with HIPK1 and 28% in the test with HIPK2.

With `Cc1ccccc1COc1cc(-n2cnc3cc(Cl)ccc32)sc1C(N)=O` [GW813349], the “%Inh” value with GRK2 is on record as 0%; in the test on GRK3, 0%; with GRK4 it was 2%; in the test on GRK7 it was 0%; with GSK3A, 17%; in the test with GSK3B (setting [1]) it was 14%. The “%Inh” value is reported as 16% in the test on HASPIN, 11% with HCK, 30% with HIPK1 and 24% in the test with HIPK2.

For `COc1cc2ncn(-c3cc(OCc4ccncc4)c(C(N)=O)s3)c2cc1OC` [GSK336313], the “%Inh” value came out at 0% in the test with GRK2; 0% in the test with GRK3; 0% in the test with GRK4; 0% in the test with GRK7; 15% in the test on GSK3A; 7% with GSK3B (setting [1]). Also, the “%Inh” value in the test on HASPIN is given as 0%; in the test with HCK, 0%; with HIPK1, 15%; in the test on HIPK2, 0%.

Turning to `O=C(Nc1n[nH]c2cc(-c3ccccc3F)ccc12)C1CC1` [SB-733371], the “%Inh” value with GRK2 came to 0%; in the test on GRK3 it was 0%; with GRK4, 26%; with GRK7, 0%; with GSK3A, 24%; in the test with GSK3B (setting [1]) it was 19%. Moreover, the “%Inh” value amounted to 22% in the test on HASPIN, 0% in the test with HCK, 2% with HIPK1 and 0% with HIPK2.

As to `CCn1c(-c2nonc2N)nc2ccccc21` [SB-693162/GW549034], the “%Inh” value in the test with GRK2 came out at 0%; in the test with GRK3 it was 14%; in the test with GRK4 it was 30%; in the test with GRK7, 25%; in the test on GSK3A, 0%; in the test on GSK3B (setting [1]), 37%. For the same molecule, the “%Inh” value with HASPIN is 0%; in the test on HCK, 0%; in the test with HIPK1 it was 29%; in the test with HIPK2, 45%.

For the molecule `COc1cc(OC)cc(-c2cc3cnc(N)nc3nc2NC(=O)NC(C)(C)C)c1`, the “%Inh” value in the test with GRK2 was found to be 0%; in the test with GRK3, 0%; in the test with GRK4, 13%; in the test with GRK7, 9%; with GSK3A it was 0%; in the test on GSK3B (setting [1]), 0%. Besides, the “%Inh” value is on record as 0% in the test on HASPIN, 0% with HCK, 15% in the test with HIPK1 and 0% in the test with HIPK2.

In the case of `Cn1c(=O)c(F)c(Nc2ccc(I)cc2F)c2c(=O)n(OC[C@H](O)CO)cnc21`, the “%Inh” value turned out to be 0% in the test on GRK2; 0% with GRK3; 0% in the test on GRK4; 0% in the test on GRK7; 0% in the test with GSK3A; 3% in the test on GSK3B (setting [1]). The “%Inh” value turned out to be 4% with HASPIN, 10% with HCK, 52% in the test with HIPK1 and 0% with HIPK2.

On to `O=C(NCCNc1ccnc(Nc2ccc(F)cc2)n1)Nc1ccc2c(c1)OCO2` [GSK1379882], for which the “%Inh” value was 0% in the test with GRK2; 0% with GRK3; 0% in the test with GRK4; 0% in the test with GRK7; 34% in the test on GSK3A; 6% with GSK3B (setting [1]). In addition, the “%Inh” value in the test with HASPIN, with HCK, with HIPK1 and with HIPK2 was 0% throughout.

As for `COc1ccc(-c2cc3c(C)nc(N)nc3n([C@H]3CC[C@H](O)CC3)c2=O)cn1`, the “%Inh” value stood at 0% in the test with GRK2; 14% with GRK3; 0% in the test on GRK4; 1% with GRK7; 0% with GSK3A; 0% with GSK3B (setting [1]). Also, the “%Inh” value in the test with HASPIN, in the test with HCK, with HIPK1 and in the test with HIPK2 was 0% in each case.

As to `Cc1cccc(-c2cc(-c3c[nH]nc3-c3ccccn3)ccn2)c1` [GW679395], the “%Inh” value in the test on GRK2 amounted to 0%; in the test on GRK3, 39%; in the test on GRK4, 0%; in the test with GRK7 it was 0%; in the test with GSK3A it was 17%; in the test with GSK3B (setting [1]) it was 7%. The “%Inh” value in the test with HASPIN is on record as 25%; in the test with HCK it was 0%; in the test on HIPK1 it was 0%; in the test with HIPK2, 0%.

For `OCCCNc1nccc(-c2c(-c3cccc(C(F)(F)F)c3)nn3cc(C(F)(F)F)ccc23)n1` [GW630813], the “%Inh” value is recorded as 0% in the test on GRK2; 37% in the test with GRK3; 0% in the test with GRK4; 0% in the test on GRK7; 0% with GSK3A; 2% with GSK3B (setting [1]). The “%Inh” value is on record as 21% with HASPIN, 0% with HCK, 0% with HIPK1 and 0% in the test with HIPK2.

Turning to `COc1ccc(CNC(=O)NC2CCN(c3ccnc(Nc4ccc(F)cc4)n3)C2)cc1` (stereo not drawn) [GSK1379706], the “%Inh” value with GRK2 worked out at 0%; in the test on GRK3, 51%; in the test on GRK4, 19%; in the test on GRK7, 0%; in the test with GSK3A, 23%; with GSK3B (setting [1]) it was 1%. Also, the “%Inh” value with HASPIN turned out to be 32%; with HCK, 0%; with HIPK1, 19%; in the test with HIPK2 it was 13%.
